Data on 49 molecules can be found in ChEMBL document CHEMBL4513216, “Probing the Open Global Health Chemical Diversity Library for Multistage-Active Starting Points for Next-Generation Antimalarials” (ACS Infect Dis, 2020).

Hit rate of the full screen: of about 68,000 compounds, about 2,700 (4%) showed an effect of 50% or more. The sample as a whole holds a higher share of strong results than the screen did.

The subject of the assay is Plasmodium berghei. Description: Screen against P. berghei liver stage (PbLuc), transformed with Luciferase, at 2uM. It counts as functional, HepG2. Conditions: tested at 2 uM.
Regarding `CC(C)C(=O)N1CCC12CCCN(C(=O)c1ccnnc1)C2` (centres undefined), the INHIBITION was -40.36%.
As for `Cc1nc(C)n(CC2CN(CCOc3cccc(C#N)c3)CCO2)n1` (centres undefined), the INHIBITION turned out to be -5.15%.
Consider `Cc1noc([C@H]2C[C@H]3OCC[C@H]3N(Cc3cccs3)C2)n1`, for which the INHIBITION stood at -27.21%.
In the case of `Cc1nc(C)c(CN2CCOC(CNc3cccnn3)C2)s1` (centres undefined) it was -15.28%; in that of `Cc1cc(NCc2ccccc2CN2CCCCC2)n2ncnc2n1`, -1.87%; in that of `CCCC(=O)NS(=O)(=O)c1ccc(C#N)c(C(F)(F)F)c1`, 4.68%.
In the case of `CCn1cnnc1CNC(=O)c1cc(Cl)ccc1F` it was 54.99%.
Consider `O=C(CN1CCc2cncnc2C1)NCCOc1ccccc1`, for which the INHIBITION turned out to be 10.62%.
As to `Cc1ccc2[nH]c(=O)c(CNCCCN3CCOCC3)cc2c1`, the INHIBITION is on record as 22.39%.
With `Cc1ccc(N2CCC3(CCN(Cc4csc(C)n4)CC3)CC2)nn1` the figure was 18.91%; with `COc1cc(N2C[C@@H]3COC[C@]3(COCc3ccccn3)C2)ncn1`, -14.27%.
On to `CN(C)C1CCN(C(=O)CCc2cc(Br)cs2)CC1`, for which the INHIBITION is 41.05%.
In the case of `CN(Cc1cc2n(n1)CCCN(C(=O)N1CCCC1)C2)Cc1nccs1` it was -10.4%.
In the case of `CC(NC(=O)NCC1(c2ccc(F)cc2)CC1)c1nncn1C` (centres undefined) it was -7.13%.
In the case of `CCOc1cc(CN[C@@H]2COC[C@H]2Cc2cc(C)no2)ccc1O` it was 33.64%; in that of `Cc1ccc(S(=O)(=O)NC(=O)C2(c3ccc(F)cc3)CCC2)c(C)c1`, -2.2%.
Turning to `O=C(CN1CCOCC1)N1CCC(c2cc(N3CCCC3)ncn2)CC1`, the INHIBITION worked out at 70.81%.
`CC(NC(=O)Cn1ccc(=O)n(C)c1=O)c1cc(F)ccc1F` (centres undefined): the INHIBITION is given as 16.25%.
In the case of `N#Cc1ccc(N2CCCN(CC(=O)N3CCOCC3)CC2)cc1` it was -45.9%; in that of `O=C([C@@H]1Cc2[nH]cnc2CN1C(=O)NC1CCCCC1)N1CCCC1`, 17.77%.
Take `COc1ccc(CN(C)C(=O)NC(C)c2nncn2C)cc1F` (centres undefined): the INHIBITION is -6.61%.
Turning to `Cc1ccc2[nH]c(=O)cc(C(=O)N[C@@H]3C[C@@H](CO)N(C)C3)c2c1`, the INHIBITION is reported as 10.75%.
As for `CN1C[C@@H](n2cnc(-c3ccccc3)c2-c2nccn2C)C[C@H]1C(=O)O`, the INHIBITION is given as 28.07%.
For the molecule `Cn1cc(C(=O)Nc2cccc(F)c2)ccc1=O`, the INHIBITION is listed as -66.38%.
With `O=C(O)c1csc(NCCc2ccccc2)n1` the figure was 55.05%; with `CC(C)(O)c1cc(CC2(NCC3CCCCC3)COC2)no1`, -24.31%; with `CC(=O)N1CCC(c2cc(Nc3ncccn3)nc(C)n2)C1` (centres undefined), 31.98%.
In the case of `Cc1cc(=O)n2ncnc2n1CC(O)c1cc(Cl)ccc1Cl` (centres undefined) it was 50.59%.
On to `O=C(C1CCCc2[nH]ncc21)N1CCCCCC1` (centres undefined), for which the INHIBITION stood at -0.54%.
With `CC(C)(C)c1cnc(CN2CCC[C@H]2CO)o1`, the INHIBITION was found to be 56.72%.
Regarding `Cc1ccc(CN(C)C(=O)CN2CCCC(Cn3cncn3)C2)cc1` (centres undefined), the INHIBITION is on record as 10.4%.
With `Cn1cccc1C(=O)N1CCc2ncnc(C3CC3)c2CC1` the figure was 11.72%; with `Cc1nc(C)n(CC2CN(Cc3cccc4ccccc34)CCO2)n1` (centres undefined), -53.98%.
With `O=C(NCC(O)c1ccc(F)c(F)c1)c1ccccc1F` (centres undefined) the figure was 26.74%; with `CN(Cc1cnc(N)nc1)C(=O)c1coc(COc2cccc(F)c2)n1`, 51.31%.
With `Cn1cc(CN2CCc3ccc(=O)n(CC4CC4)c3CC2)cn1` the figure was 23.68%.
Take `CCOC(=O)N1CCN(c2nc(NCCCO)c3ccccc3n2)CC1`: the INHIBITION was found to be 7.14%.
For `CCS(=O)(=O)c1ccccc1N1CCC(NC2CCCC2)CC1`, the INHIBITION is given as 27.47%.
In the case of `Cc1cc(C)n(CC(C)NC(=O)C2(c3ccccc3F)CC2)n1` (centres undefined) it was -45.89%; in that of `CCOCCn1c(=O)[nH]c2cc(C(=O)N(C)Cc3nc(C)c[nH]3)ccc21`, 11.64%; in that of `Cc1nccn1C1CCCN(C(=O)c2ccc(N(C)C)nc2)C1` (centres undefined), 55.7%.
Take `Cc1ccc(CN2CC[C@H]3O[C@@H](C(=O)N4CCCO4)CC[C@H]32)s1`: the INHIBITION came to -25.79%.
For the molecule `CCc1cc(CN(C)C(=O)c2cnc3c(c2)nc(N)n3CC)on1`, the INHIBITION turned out to be 6.85%.
Consider `CC(=O)N1CCO[C@@H]2CN(C(=O)NCc3ccccc3)CC[C@@H]2C1`, for which the INHIBITION is listed as 11.79%.
In the case of `CC(=O)N[C@@H]1CN(Cc2oc3ccccc3c2C)C[C@H]1c1ccc(C)o1` it was 3.92%; in that of `CCCn1nc2c(cc1=O)CN(Cc1cc(C)no1)CC2`, 62%.
In the case of `Cc1ccc(CN2CCC[C@@H]3CN(C(=O)c4ccco4)C[C@@H]32)o1` it was 50.17%; in that of `CCCSCC(=O)NCc1cccc(CN(C)CC)c1`, 15.56%.
In the case of `COc1c(CNCCC(=O)NC2CCCCC2)c(C(C)C)nn1C`, the INHIBITION was 64.16%.
